Growth data for 27 compounds are collected here from PubChem BioAssay (NCI).

The structures appear in SMILES notation. This is part of a sample that, as a whole, favours compounds with a hit. Of some 83,000 tested, about 20% had one in any assay.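 Cell lines were cultured in 96-well plates, exposed to a single compound concentration, and assessed for percent growth 48 hours later.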 Values without a mark were called inactive. Active and inactive are the calls of the source. The calls were made as follows: active = growth percent below 10; inactive = the rest.

The test relates to HL-60(TB) leukemia. As to the kind of experiment: NCI-60 one-dose screen, 48 h (100 = growth as untreated, 0 = no growth, -100 = all killed). Conditions: 10 µM unless noted.
On to `COc1ccc(Cn2cc(C#N)c(N)c2C(C)=O)c(OC)c1`, for which the growth is 99%.

For the compound `COc1cc(CNC(=O)C[C@H](C)CCC=C(C)C)ccc1OCc1cn(-c2ccccc2F)nn1`, the growth was 91.5%.

Consider `Cc1cccc(NCC(=O)N2CCN(c3ncnc4c3cnn4-c3ccccc3)CC2)c1`, for which the growth is 60.2%. The figure for `N#C/C(=C1/C(=O)Nc2ccccc21)c1nnc(NC(=O)c2ccc(-n3c(=O)[nH]c4ccccc4c3=O)cc2)s1` is 7.15% (active); for `Cc1ccc(CNC(=O)Cc2ccc3c(c2)CN(C2CCC(=O)NC2=O)C3=O)cc1` (configuration not stated) it is -23.1% (active).

Regarding `N#Cc1c(-c2ccccc2Cl)cc(-c2c[nH]c3ccccc23)[nH]c1=O`, the growth is 68.4%. The figure for `O=C(NN1C(=O)/C(=C/C=C/c2ccc([N+](=O)[O-])o2)SC1=S)c1ccncc1` is -30.4% (active); for `CCCCCCCOc1ccc(S(=O)(=O)Nc2ccc(C)c(F)c2C(=O)O)cc1` it is 89.8%; for `CCCn1c(O)c(N=Nc2nc(-c3cc4ccccc4oc3=O)cs2)c2cc(Br)ccc21` it is 99.3%.

With `C[C@@H]1[C@H]2C[C@@H](C[C@H]1NCc1nc3ccccc3n1C1CCCCCC1)C2(C)C`, the growth was 15%. The figure for `Cn1cc(-c2cc(N)n3nc(-c4c[nH]c5ccc(Cl)cc45)cc3n2)c2cccnc21` is -59.8% (active); for `COc1ccc2nc(Cl)c(-c3cc(-c4ccccc4)nc(=O)[nH]3)cc2c1` it is 3.35% (active); for `O=C(CSc1nnc(-c2ccc3nc(-c4ccc(Cl)cc4)[nH]c3c2)o1)Nc1ccc(Br)cc1` it is -22.3% (active). The figure for `COc1ccc(NC(=O)Nc2ccc(OCc3ccc(F)cc3)cc2)cc1` is 83.1%; for `O=C(Nc1cccc(-c2cn(-c3ccc4oc(=O)ccc4c3)nn2)c1)Nc1cc(C(F)(F)F)cc(C(F)(F)F)c1` it is 34.3%; for `COc1ccc(-c2nc(SC(C)C)nc(NCCc3c[nH]c4ccccc34)c2C#N)cc1` it is 31.6%.

For `C=C1CCC2C3(C)COC(c4ccccc4F)OC3CCC2(C)C1CC(O)C1=CCOC1=O` (configuration not stated), the growth was 70.5%. With `COc1cc2c(c(OC)c1OC)C(=O)CC(c1cccc(NC(=O)[C@@H](N)CC(C)C)c1)O2` (some centres not stated), the growth was 96.6%.

On to `CN1CCc2c(sc3ncnc(N/N=C/c4ccc5ccccc5c4)c23)C1`, for which the growth is -14.6% (active). With `C=C1CCC2C3(C)COC(c4c(F)cccc4F)OC3CCC2(C)C1CC(O)C1=CCOC1=O` (configuration not stated), the growth is 81.6%. For `O=C(CSc1nc2sc3c(c2c(=O)n1-c1ccc(Cl)cc1)CCCC3)N/N=C/C=C/c1ccccc1`, the growth is 64.5%. As to `CCc1ccccc1-c1nc(CN[C@@H]2C[C@@H]3C[C@H]([C@H]2C)C3(C)C)c(C)o1`, the growth was -35.9% (active). In the case of `COc1cc(CNC(=O)C[C@H](C)CCC=C(C)C)ccc1OCc1cn(-c2ccc(Br)cc2)nn1`, the growth is 88.4%. In the case of `O=C(N=Nc1c(O)[nH]c2ccc([N+](=O)[O-])cc12)c1ccc2nc(-c3ccccc3)[nH]c2c1` it was 84.7%; in that of `C#CCOc1ccc(/C=N/Nc2nc(-c3cc4cc(OC)ccc4oc3=O)cs2)cc1OC`, 76.1%; in that of `CC(=O)Nc1ccc(-c2cn(-c3cccc(C(=O)Nc4ccc(N5CCN(C)CC5)cc4)c3)nn2)cn1`, 64.6%. The figure for `COc1ccc(CN2[C@@H](C(=O)NCc3ccc(C(=O)NO)cc3)Cc3c([nH]c4ccccc34)[C@@H]2C)cc1` is -5.52% (active).
